From PubChem
In the library only some 2.6% were active in any assay of this set; here they are far more common.
A3G deaminase – blocks human APOBEC3G single-stranded DNA deamination; Q9HC16; recombinant A3G, ssDNA deamination FAM/TAMRA fluorescence; inhibition, % at 20 µM; 330,000 compounds, 0.28% hits; AID 493012;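 active = inhibition of at least 40% at 20 µM, with no more than 30% in the related APOBEC3A deaminase screen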
Target sequence (Q9HC16 whole entry, looked up): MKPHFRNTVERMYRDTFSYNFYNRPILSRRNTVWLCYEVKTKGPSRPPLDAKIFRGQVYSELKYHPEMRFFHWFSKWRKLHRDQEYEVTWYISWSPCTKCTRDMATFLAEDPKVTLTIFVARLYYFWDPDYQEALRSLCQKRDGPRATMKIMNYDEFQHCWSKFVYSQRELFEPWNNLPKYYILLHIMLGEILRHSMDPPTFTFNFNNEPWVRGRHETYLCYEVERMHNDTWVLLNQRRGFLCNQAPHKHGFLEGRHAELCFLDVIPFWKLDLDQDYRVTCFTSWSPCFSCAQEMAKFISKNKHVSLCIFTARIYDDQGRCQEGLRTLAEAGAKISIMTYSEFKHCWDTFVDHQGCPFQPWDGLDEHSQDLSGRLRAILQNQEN
MLLE-PAM2 inh – blocks PAM2 peptide binding to the PABP1 MLLE domain | P11940 | GST-MLLE / FITC-PAM2 fluorescence polarization | inhibition, % at 20 µM | 360,000 compounds, 0.36% hits | AID 588489; in the data active = inhibition above about 35%, passing the limit was not always enough
PABP FP inh – PABP-poly(A) binding inhibition. 290,000 compounds, 1% hits. P11940. calls only at 35 µM. PABP-poly(A) RNA binding, fluorescence polarization;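 note: calls also rest on retests at 20 µM and on dose response follow-up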
PHOSPHO1 block – blocks human PHOSPHO1 phosphatase activity; Q8TCT1; recombinant PHOSPHO1, absorbance phosphatase assay; inhibition, % at 13.3 µM; 290,000 compounds, 1.1% hits; in the data active = inhibition above about 60%
APOBEC3A inh – human APOBEC3A DNA deaminase inhibition; 330,000 compounds, 0.41% hits; recombinant A3A, FAM/TAMRA ssDNA deamination fluorescence; inhibition, % at 20 µM; AID 493011;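 active = at least 40% inhibition at 20 µM here, with at most 30% in a related deaminase screen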
eIF4H inh – inhibitors of RNA binding by human eIF4H | Q15056 | 290,000 compounds, 0.94% hits | inhibition, % at 35 µM | eIF4H fluorescence polarization binding assay;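 note: calls also rest on retests at 20 µM and on dose response follow-up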
Each line names hits and unclear results; the compound was inactive in the other large screens; ! = a repeat was not active. Unless noted, the rule behind the calls is not given here.

COc1cccc(NC(=O)Nc2nccc(C)n2)c1	none
Cc1ccc([C@@H]2CC(=O)[C@@H]3CN(S(=O)(=O)c4ccc(C)cc4)[C@H](c4cccc(Cl)c4)C[C@@H]3N2S(=O)(=O)c2ccc(Cl)cc2)cc1	none (no result: A3G deaminase, PABP FP inh, PHOSPHO1 block, APOBEC3A inh, eIF4H inh)
CC(CCc1ccccc1)NC(=O)/C=C/c1ccccc1 (stereo unspecified)	PHOSPHO1 block 64
CCOC(=O)c1c(C)[nH]c(C(=O)N/N=C/c2ccc(OC)c(OC)c2)c1C	PHOSPHO1 block 75
CC(=O)c1ccc(OC(C)C)c(Cc2c(O)nc(N)[nH]c2=O)c1	PABP FP inh active, eIF4H inh 0.7
Cc1cc(C(=O)CSc2nnc(N)s2)c(C)n1CCc1ccc(F)cc1	none
O=C1N=C(c2ccccc2)S/C1=C\c1cccs1	PHOSPHO1 block 95
COc1ccc2nc(NC(=O)CSc3nc(C)cc(=O)[nH]3)sc2c1	PHOSPHO1 block 74
CN(Cc1ccccc1)C(=O)c1ccc(NC(=O)Cc2cccc(NC(=O)C3CCN(C(=O)C4CCCC4)CC3)c2)cc1	none (no result: PABP FP inh, PHOSPHO1 block, eIF4H inh)
O=C(Oc1ccccc1N1C(=O)C2CCCCC2C1=O)c1ccccc1F (stereo unspecified)	eIF4H inh active
COc1cc(-c2nnc(SCC(=O)c3cc(C)n(CC4CCCO4)c3C)o2)cc(OC)c1OC (stereo unspecified)	PABP FP inh active, eIF4H inh 70
CC(C)(C)c1ccc(C(=O)NCCCNC(=O)c2ccco2)cc1	none
O=C(Nc1cccc(Cl)c1N1CCCCC1)c1ccc(N2CCOCC2)c([N+](=O)[O-])c1	PABP FP inh active, eIF4H inh active
O=C(NNC(=O)C1C2CCC(C2)C1C(=O)O)c1ccc(Br)o1 (stereo unspecified)	PABP FP inh active (no result: MLLE-PAM2 inh)
CCOc1cc2c(cc1OCC)CN(C(=O)c1cccc(S(=O)(=O)N3CCCC3)c1)CC2	none (no result: PABP FP inh, PHOSPHO1 block, eIF4H inh)
CCC(Sc1ccc2nnc(-c3ccc(OC)c(OC)c3)n2n1)C(=O)O (stereo unspecified)	PHOSPHO1 block 60
COc1cc(S(=O)(=O)Nc2ccc(C)cc2)ccc1N=Cc1c(C)[nH]n(-c2ccccc2)c1=O	none
Cc1c(C(=O)OCC(=O)N2CCC(C)CC2)oc2ccccc12	none (no result: PABP FP inh, PHOSPHO1 block, eIF4H inh)
CC1(C)Oc2ccc3ccc(=O)oc3c2[C@H](O)[C@H]1O	none (no result: PABP FP inh, PHOSPHO1 block, eIF4H inh)
Cc1cc(C)n(CC2CC(=O)N(c3ccc(C)c(Cl)c3)C2=O)n1 (stereo unspecified)	PABP FP inh active, eIF4H inh inconclusive
CCOc1ccc2c(c1)[nH]c(=S)n2C	PHOSPHO1 block 79.0
COc1ccc(-n2c(-c3ccc(Br)cc3)c[n+]3c2CCCCC3)cc1	PHOSPHO1 block 68.1
COc1cccc(CN(C)C(=O)c2ccc3nccnc3c2)c1	PABP FP inh active, eIF4H inh 88
COc1ccc(C(=O)OCC(=O)c2ccc(C3CCCCC3)cc2)cc1	none
Cc1ccc([N+](=O)[O-])cc1NC(=O)C[n+]1ccccc1	none
COc1ccc(-c2oc(NC(=O)CSc3ncn[nH]3)c(C#N)c2-c2ccc(OC)cc2)cc1	PHOSPHO1 block 71.2
Cc1ccc(-n2nc3cc(C)c(NC(=S)NC(=O)/C=C/c4ccco4)cc3n2)cc1	PABP FP inh active, eIF4H inh 68
COc1ccc(NC(=O)N(C)C[C@H]2OCc3cn(nn3)CCCC(=O)N([C@@H](C)CO)C[C@@H]2C)cc1	none (no result: A3G deaminase, PABP FP inh, PHOSPHO1 block, APOBEC3A inh, eIF4H inh)
COc1ccc(/C=C(/NC(=O)c2ccccc2OC)C(=O)Nc2ccc(C(=O)O)cc2)cc1	none
CCC(=O)c1ccc(OCc2ccc(C(=O)OC)cc2)c(OC)c1	none
COc1ccc(-n2c(-c3ccc(Br)cc3)c[n+]3c2CCC3)cc1	none
O=C1Nc2ccccc2SC(c2ccccc2)C1O (stereo unspecified)	PABP FP inh active, eIF4H inh inconclusive
Cc1cc(C(=O)CSc2nnnn2-c2ccccc2)c(C)n1CCc1ccccc1	PHOSPHO1 block 84
COc1cc(O)cc2cc3c(c(O)c12)C(=O)CC(C)(O)O3 (stereo unspecified)	MLLE-PAM2 inh 45, PABP FP inh active, eIF4H inh 72
C/C(=N/Nc1ncc(Br)cn1)c1ccc(Br)cc1	none
CCOC(=O)c1c(NC(=O)c2ccccc2C(=O)O)sc2c1CCCC2	none
CCOc1ccc(S(=O)(=O)N2CCCC(C(=O)NCCN3CCOCC3)C2)cc1Cl (stereo unspecified)	none
O=C(CSc1nnc(NC2CC2)s1)NN1C(=O)NC2(CCCCC2)C1=O	none (no result: PABP FP inh, PHOSPHO1 block, eIF4H inh)
CS(=O)(=O)N(CC(=O)NCCc1ccccc1)C1CCCCC1	none
c1ccc(-c2nnc(SCc3nc4ccccc4[nH]3)n2Cc2ccco2)nc1	PHOSPHO1 block 72
O=C(O)c1ccc(-c2ccc(/C=C3\NC(=O)N(Cc4ccc(Cl)cc4)C3=O)o2)cc1	PABP FP inh active, eIF4H inh 72.6 (no result: A3G deaminase, APOBEC3A inh)
O=C(Cc1cccc(NC(=O)C2CCCN(C(=O)C3CCCCC3)C2)c1)Nc1cccc(C(=O)N2CCCC2)c1 (stereo unspecified)	none (no result: PABP FP inh, PHOSPHO1 block, eIF4H inh)
Oc1ccc(/C=N/N2CCN(C3c4ccccc4-c4ccccc43)CC2)cc1O	none
O=C(Nc1nnc(SCC(=O)N2CCCCC2)s1)c1cccs1	PHOSPHO1 block 74.0
c1ccc(-c2ncc(CN3CCN(c4ccccn4)CC3)[nH]2)cc1	none
CCOC(=O)C1CCCN(C(=O)c2ccccc2SCCOC)C1 (stereo unspecified)	MLLE-PAM2 inh 40
O=C(O)C(CCCCNS(=O)(=O)c1ccc(F)cc1)NS(=O)(=O)c1ccc(F)cc1 (stereo unspecified)	PABP FP inh active!, eIF4H inh 96!
N#Cc1c2c(c(NCCCN3CCOCC3)n3c1nc1ccccc13)CCC2	PABP FP inh active, eIF4H inh 93
O=C(NNC(=S)NC(=O)C12CC3CC(CC(C3)C1)C2)c1ccncc1	PHOSPHO1 block 66
Cc1ccc([N+](=O)[O-])cc1S(=O)(=O)Nc1ccc(O)c(Sc2ncn[nH]2)c1	MLLE-PAM2 inh 41
Cc1cc(C)c(NC(=O)CNC(=O)[C@@H]2CCCN2C(=O)c2cccs2)c(C)c1	none (no result: PABP FP inh, PHOSPHO1 block, eIF4H inh)
Cc1ccc(-n2nnnc2SCC(=O)c2cc(C)n(-c3cc(C)on3)c2C)c(C)c1	PHOSPHO1 block 75
CC(=O)c1ccc(NC(=O)CSc2nc3[nH]ncc3c(=O)[nH]2)cc1	none (no result: PABP FP inh, PHOSPHO1 block, eIF4H inh)
Cc1cc(O)ccc1N/C=C1\CCCC1=O	eIF4H inh 81
C=CCN1C=C2C(=O)C(C)(OC(=O)CCC(=O)OC)C(=O)C(Br)=C2C=C1c1ccc(OC)cc1 (stereo unspecified)	PABP FP inh active, eIF4H inh 94.9
COc1ccc(NC(=O)CN(C)C(=O)Cc2ccc3c(c2)CCC3)cc1	none
Cc1cc(C)cc(CC2CC(=O)N(c3ccc([N+](=O)[O-])cc3)C2=O)c1 (stereo unspecified)	none
Cc1nc(NC(N)=S)sc1C(=O)Nc1ccccc1	MLLE-PAM2 inh 41
COCC1CCN(Cc2c(C(=O)N3CCc4ccccc4C3)nc3ccc(Cl)cn23)C1 (stereo unspecified)	PABP FP inh inconclusive, eIF4H inh inconclusive
Cc1cccc(NC(=S)NC(=O)/C=C/c2ccco2)c1	none
CC(=O)Nc1ccccc1C(=O)N1CCN(Cc2ccccc2)CC1	none
N#CC1=C(N)SC(N)=C(C#N)C1c1c(Cl)cccc1Cl	PHOSPHO1 block 82
Nc1ccc(Sc2ccccc2Cl)nc1	none (no result: PABP FP inh, PHOSPHO1 block, eIF4H inh)
CN1CCN(NC(=S)NC2CCCC2)CC1	none
CCOc1ccc(OCCn2c(=S)[nH]c3ccccc32)cc1	none
Cc1nn(CC(=O)NCCc2ccc(Cl)cc2)c(=O)c2cccn12	none
Cc1ccc(S(=O)(=O)N2CCOCC2)cc1C(=O)Nc1ccccc1N1CCOCC1	none (no result: PABP FP inh, PHOSPHO1 block, eIF4H inh)
